# Source: PubChem BioAssay (National Center for Advancing Translational Sciences (NCATS))
# BLM inh: inhibitors of human Bloom syndrome helicase BLM. AID 2528. P54132. recombinant BLM DNA unwinding, fluorescence dequenching. 350,000 tested, 0.2% active. Potency, µM (series often up to 56.1 µM), hits mostly inhibitors; also: nearly all actives have a fitted effect of over 35% in size
# APE1 inh: blocks human APE1 abasic DNA cleavage. recombinant APE1, TAMRA/BHQ-2 abasic DNA cleavage fluorescence. Potency, µM (highest dose often 65.8 µM), most hits filed as inhibitors. 350,000 tested, 0.35% active; also: nearly all actives have a fitted effect of over 55% in size
#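 Substrate: short duplex with […] THF abasic site, 5'-TAMRA and 3'-BHQ-2, 50 nM final. APE1 at 0.75 nM, preincubated 15 min RT with compound. Fluorescence increase from first to third read measured activity.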
# FEN1 inh-1: inhibitors of human flap endonuclease 1 | P39748 | Recombinant FEN1 flap cleavage, fluorescence, 15 min | Potency, µM (highest dose often 114 µM), most hits filed as inhibitors | 390,000 tested, 0.35% active | AID 588795; also: nearly all actives have a fitted effect of over 65% in size
#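 Concentration–response screening of FEN1 (10 nM): 15 min compound preincubation at room temperature, reaction started with 50 nM substrate and read at 0 and 15 min. Corrected, normalized data were fitted by a four-parameter Hill equation.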
# TDP1 block: TDP1 (human) enzyme inhibition; AID 485290; recombinant TDP1, AlphaScreen DNA substrate cleavage; Potency, µM (highest dose often 130 µM), most hits filed as inhibitors; 350,000 tested, 0.28% active; also: nearly all actives have a fitted effect of over 40% in size
#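 Steps: enzyme plus compound, 15 min RT; add biotin/phosphotyrosine-FITC oligonucleotide (15 nM final), react 5 min; add donor/acceptor beads (10 ug/ml final), 10 min; read AlphaScreen. Tdp1 at 1 nM final.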
# RECQ1 helicase: RECQ1 (human) helicase inhibition | 240,000 tested, 0.54% active | RECQ1 DNA unwinding, red fluorescence kinetic read | P46063 | AID 2549 | Potency, µM (top dose mostly 57.3 µM), actives largely listed as inhibitors; also: nearly all actives have a fitted effect of over 30% in size
#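 RECQ1T1 50 nM; forked duplex (20 bp + 30-nt ss tails) 200 nM, ATP 2 mM final; pH 8.0, 2 mM MgCl2, 2.5 ug/ml poly(dI-dC); 15 min compound preincubation; discontinuous kinetic read over 2 h at RT.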
# FEN1 inh-2: confirmation of human FEN1 inhibitors. shares compounds with FEN1 inh-1. FEN1 flap cleavage, TAMRA/BHQ2 fluorogenic DNA substrate. Potency, µM, usual class: inhibitors. 880 tested, 79% active; also: nearly all actives have a fitted effect of over 60% in size
# Numbers stand for hits; i = inactive; ? = inconclusive; nt = no result given; [ ] = another dose, or the depositor's remark. Compounds with a hit are over-represented: about 0.92% of the library has one in this group of screens. Calls follow the shape of the dose curve; as a rule, active = well fitted curve in the direction sought with a large enough effect; inconclusive = small, poorly fitted or top-dose-only effect, or another doubt; inactive = no such curve, though single readings can be large; an effect the other way counts as inactive or inconclusive.
SMILES,BLM inh,APE1 inh,FEN1 inh-1,TDP1 block,RECQ1 helicase,FEN1 inh-2
CCCCC/C=C\C/C=C\C/C=C\CCCCC(=O)NCCc1ccc(O)c(O)c1,i,i,nt,i,i,nt
C[n+]1c(-c2ccccc2)c2cc(N)ccc2c2ccc(N)cc21,?,11µM,11µM,nt,nt,9.5
CCC1CN2CCC1CC2C(O)c1ccnc2ccc(OC)cc12 (stereo not given),i,i,nt,i,i,nt
CSc1nc(N)c(N=Nc2ccc([As](=O)(O)O)cc2)c(=O)[nH]1,i,i,i,i,i,76
Oc1c(Cl)cc(Cl)cc1Cl,nt,i,nt,i,?,nt
Nc1ccc2ccc3cccc[n+]3c2c1,i,i,50µM,nt,nt,?
CC[C@@H]1[C@@H]2C[C@H]3[C@H]4N(C)c5ccccc5[C@@]45C[C@@H]([C@@H]2[C@@H]5O)N3[C@H]1O,i,nt,nt,i[21 µM],i,nt
Cc1ccccc1-n1c(O)c(/C=C/C=Nc2ccccc2)c(=O)[nH]c1=O,i,i,i,i,25µM,85
CN1CCc2nc3sc(C#N)c(N)c3c(-c3cccs3)c2C1,i,i,?,i,i,?
